Tau ThT inhib – qHTS for Inhibitors of Tau Fibril Formation, Thioflavin T Binding; Potency, µM (doses to about 57.4 µM), without a hit: top-dose activity, negative = inhibition, most hits filed as inhibitors; Microtubule-associated protein tau (Homo sapiens), P10636; recombinant tau K18 P301L, heparin-induced fibrillization, ThT fluorescence; actives 2.1% (n = 270,000); also: potency is read from the fitted curve at half-maximal effect; nearly all actives have a fitted effect of over 55% in size
Target sequence (P10636 561-689 P618L limits assumed): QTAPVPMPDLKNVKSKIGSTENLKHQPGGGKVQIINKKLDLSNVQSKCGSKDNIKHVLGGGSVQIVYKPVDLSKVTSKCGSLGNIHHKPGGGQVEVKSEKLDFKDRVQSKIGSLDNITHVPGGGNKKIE
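Aggregation was driven by heparin (20 uM final) acting on recombinant tau […] bearing P301L in 100 mM sodium acetate pH 7; fibrils were detected with Thioflavin T.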
FBPA coupling cs – qHTS Assay for Inhibitors of Fructose-1,6-bisphosphate Aldolase from Giardia Lamblia: Coupling assay counterscreen | activity change, negative = inhibition, % at 58.2 µM, hits read low | actives 0.67% (n = 290,000) | coupling enzyme system counterscreen, AmpLite Red fluorescence; in the data active = activity change below about -30%
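Compounds tested against the coupling enzymes alone at 57.5 uM final; readout was AmpLite Red fluorescence (525/598 nm) after 20 min at RT.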
Tau fluor counter – Counterscreen qHTS for Inhibitors of Tau Fibril Formation, Fluorescence Polarization; tau K18 P301L Alexa594 fluorescence, heparin fibrillization; Potency, µM (highest dose often 57.7 µM), for the others: top-dose activity change, negative = decrease; actives 0.93% (n = 280,000); also: potency is read from the fitted curve at half-maximal effect; nearly all actives have a fitted effect of over 55% in size
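Human tau K18 P301L (15 uM unlabeled, 0.24 uM Alexa 594-labeled) in 100 mM sodium acetate pH 7 with 20 uM heparin, 6 hr at 37 C. ThT 30 uM added, 1 hr ambient; Alexa 594 FP and total fluorescence read at 555/632 nm.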
Tau FP inhib – qHTS for Inhibitors of Tau Fibril Formation, Fluorescence Polarization | Microtubule-associated protein tau (Homo sapiens), P10636 | K18 P301L tau heparin fibrillization, Alexa594 FP, 6 h | Potency, µM (highest dose often 57.7 µM), for the others: top-dose activity, negative = inhibition, usual class: inhibitors | actives 0.39% (n = 280,000); also: potency is read from the fitted curve at half-maximal effect; nearly all actives have a fitted effect of over 55% in size
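Read-out: fluorescence polarization of Alexa 594-labeled tau (0.24 uM), 555 nm excitation, 632 nm emission. Mixtures held 15 uM unlabeled K18 P301L, compound and 20 uM heparin, pH 7 acetate buffer, incubated 6 hr at 37 C.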
Sfp PPTase inh – qHTS Assay for Inhibitors of Bacillus subtilis Sfp phosphopantetheinyl transferase (PPTase); Biochemical Sfp PPTase activity, qHTS; Potency, µM, for inactives: largest response in the series, negative = inhibition, most hits filed as inhibitors; actives 3.5% (n = 310,000); AID 1490, 2009;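 also: the enzyme is Sfp with the accession as filed and its product quenches rhodamine fluorescence; potency is read from the fitted curve at half-maximal effect; 0% = enzyme reaction without inhibitor and -100% = no enzyme wells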
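Reaction rates are the 30-min fluorescence difference (ex 525, em 598 nm) in wells containing 15 nM Sfp, 5 uM rhodamine-CoA and 12.5 uM BHQ-2-YbbR at pH 7.6 with 10 mM MgCl2.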
* hit, by the source's call; ? = inconclusive; nt = not tested or not shown; [ ] = remark or other dose. This is a sample that favours compounds with a hit; in the whole collection about 5.2% have one here. Unless noted, calls follow the shape of the dose curve; as a rule, active = well fitted curve in the direction sought with a large enough effect; inconclusive = small, poorly fitted or top-dose-only effect, or another doubt; inactive = no such curve, though single readings can be large; an effect the other way counts as inactive or inconclusive. Unless noted, % is scaled to controls: 0 for no effect and ±100 for the full control effect.

SMILES	Tau ThT inhib	FBPA coupling cs	Tau fluor counter	Tau FP inhib	Sfp PPTase inh
CCOC(=O)c1ccc(NC(=S)N2CCSC2c2ccc(OC)cc2)cc1 (stereo not drawn)	?	-3	?	25µM*	-1%
COc1ccccc1-c1noc(CCC(=O)Nc2cc(C(F)(F)F)ccc2Cl)n1	-15%	-1	-26%	1%	18µM*
CCN1CCN(c2cc(C)c3cc(NC(=O)c4cccc(Cl)c4)ccc3n2)CC1	?	nt	14µM*[quencher]	7%	nt
O=C(Cn1nc(C(F)(F)F)c2c1CCCC2)Nc1ccc(F)c(Cl)c1	-4%	nt	?	?	nt
c1cc2c(cc1C1CCCCC1)c1c3n2CCCNC3CCC1 (stereo not drawn)	?	3	-14%	4%	32µM*
CC1=NN(c2ccccc2)C(=O)C1N=Nc1cccc(O)c1 (stereo not drawn)	nt	-4	nt	nt	-14%
C=C(C)C1CCC(C)C(OC(C)=O)C1 (stereo not drawn)	nt	-1	nt	nt	5%
COc1cc(/C=C(\C#N)c2nc3ccccc3o2)ccc1O	7.9µM*	11	?	?	-28%
CCN(CC)CCNC(=O)CCn1c(=S)[nH]c2cc3c(cc2c1=O)OCO3	0%	0	14%	3%	-12%
O=C(/C(=C/O)N=Nc1ccccc1Cl)c1ccccc1	28µM*	2	-21%	-11%	3%
O=C(N/N=C/c1cccc2ccccc12)c1cc2ccccc2o1	nt	-1	nt	nt	5%
Cc1ccc2nc(CSc3nnc(NC(=O)COc4ccccc4F)s3)cc(=O)n2c1	-12%	nt	2%	-8%	nt
COc1cccc(NC(=S)N(CCCN2CCCC2)Cc2cccn2Cc2ccc(Cl)cc2)c1	?	-1	?	5%	7%
COc1ccc(-c2csc(NC(=O)C3CC(=O)N(c4ccc5c(c4)OCCO5)C3)n2)cc1 (stereo not drawn)	?	-1	?	-6%	-9%
NC(=O)c1c(NC(=O)C2c3ccccc3Oc3ccccc32)sc2c1CCCCC2	?	-4	-13%	3%	35µM*
CC(C)Cc1nc(S(=O)(=O)c2ccc(Cl)cc2)c(N2CCOCC2)o1	?	1	-17%	?	40µM*
O=C1/C(=C\c2ccco2)SC(=S)N1C1CCCCC1	nt	0	nt	nt	-13%
Cc1ccc(/C=N/n2c(-c3ccncc3)n[nH]c2=S)s1	3%	0	3%	2%	63µM*
CCCCN1C2=C(C(=O)CC(C)(C)C2)C(c2ccccc2)C2=C1c1ccccc1C2=O (stereo not drawn)	14µM*	-9	-24%	?	56µM*
O=C(NCc1n[nH]c(=S)n1-c1ccccc1)c1ccc(S(=O)(=O)N2CCOCC2)cc1	-4%	2	-2%	0%	-15%
CCNC(=S)N/N=C/c1cccc(/C=N/NC(=S)NCC)c1	13%	0	11%	8%	40µM*
O=C(Nc1ccc(Cl)c(C(F)(F)F)c1)C1CCN(S(=O)(=O)c2cccc3nonc23)CC1	2%	nt	?	?	nt
N#CCCn1c(=O)c(-c2ccc(F)cc2)nc2cnc(N3CCOCC3)nc21	nt	1	nt	nt	17%
Cc1cc(-c2n[nH]c(=S)n2Cc2ccco2)nn1C	-8%	4	-6%	-10%	-7%
COc1ccc(N2CCN(S(=O)(=O)c3ccc(C4CCCCC4)cc3)CC2)cc1	-3%	nt	-18%	3%	nt
O=C(Cn1nc(CNc2ccc(Cl)cc2)[n+]2c1CCCCC2)c1ccc(Br)cc1	?	1	-13%	7%	?
COc1cccc(C(=O)N2CC(=O)Nc3ccc(C)cc3C2c2ccc(F)cc2)c1OC (stereo not drawn)	-2%	nt	-2%	?	nt
CN1CCc2c(sc3nc(NN)n(Cc4ccccc4)c(=O)c23)C1	16µM*	-4	?	-13%	-17%

Assay outcomes from PubChem BioAssay.
